# A selection: hits, their analogues and other compounds. The true share with any hit is near 19%.
# Pf growth 96h – P. falciparum growth inhibition at 96 hour, primary screen for plastid delayed-death inhibitors | 320,000 compounds, 6.9% hits | Potency, µM (titrated, usually from 28.7 µM), inactives show top-dose activity change, negative = inhibition, actives largely listed as inhibitors | AID 504834 | P. falciparum luciferase reporter growth, 96 h; note: potency is the fitted concentration of half-maximal effect; % is set by controls: 0 for no effect and ±100 for the full control effect
#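 Compounds incubated with erythrocytes infected by luciferase-expressing P. falciparum (2% hematocrit, 0.05% parasitemia final) for 96 hours, 37 C in 5% CO2. Growth inhibition scored as decreased luciferase luminescence.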
# Pf growth 48h – P. falciparum growth inhibition at 48 hours (one generation); P. falciparum luciferase growth in erythrocytes, 48 h; Potency, µM (doses to about 28.7 µM), for inactives: at the top dose activity change, negative = inhibition, actives largely listed as inhibitors; 310,000 compounds, 5.9% hits; AID 504832; note: potency is the fitted concentration of half-maximal effect; % is set by controls: 0 for no effect and ±100 for the full control effect
#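 First compound was added to culture medium, then infected red cells at 0.1% parasitemia and 2% hematocrit (final). After incubation at 37 C under 5% CO2, luciferase detection reagent was dispensed and light output recorded.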
# CHX counter – counter-screen for Shiga toxin inhibitors: cycloheximide protein synthesis inhibition; 300,000 compounds, 12% hits; max response, %; cell reporter, cycloheximide protein synthesis inhibition counterscreen; AID 2314; in the data active = max response mostly above about 13%, no sharp cut-off; inactive = mostly below about 14%; note: read at 38.3 µM for the half of the compounds with a filed dose; 0% is about no effect
# MARV entry inh – inhibitors of Marburg virus binding or cell entry. Marburg virus pseudotyped entry inhibition, cell reporter. Potency, µM (top dose mostly 37.8 µM), inactives show top-dose activity change, negative = inhibition, actives largely listed as inhibitors. 300,000 compounds, 1.8% hits; calls by dose curve; tested in HEK293 cells; note: potency is the fitted concentration of half-maximal effect; % is set by controls: 0 for no effect and ±100 for the full control effect
# Shiga toxin inh – inhibitors of Shiga toxin in Vero cells; Vero cells, Shiga toxin protein synthesis inhibition reporter; AID 2315; inhibition, % at 38.7 µM; 290,000 compounds, 9.2% hits; in the data active = inhibition mostly above about 28%, no sharp cut-off; inactive = mostly below about 43%; note: 0% is about no effect
# LASV entry inh – inhibitors of Lassa virus binding or cell entry; Lassa virus pseudotype entry inhibition, cell reporter; Potency, µM (doses to about 37.9 µM), for the others: at the top dose activity change, negative = inhibition, hits mostly inhibitors; 300,000 compounds, 1.2% hits; AID 540256; calls by dose curve; tested in HEK293 cells; note: potency is the fitted concentration of half-maximal effect; % is set by controls: 0 for no effect and ±100 for the full control effect; nearly all actives have a fitted effect of over 50% in size
# Active calls of the source: *; u = inconclusive; x = no result shown; [ ] = remark or other dose. Unless noted, calls come from the whole dose curve; as a rule, active = well fitted inhibition curve with a large enough effect; inconclusive = small, poorly fitted or top-dose-only effect, or another doubt; inactive = no such curve, though single readings can be large or run the other way.
SMILES,Pf growth 96h,Pf growth 48h,CHX counter,MARV entry inh,Shiga toxin inh,LASV entry inh
COc1ccc(C(=O)N/N=C(\C)c2cccc(NC(=O)c3ccc(F)cc3)c2)c(OC)c1,-17%,0%,26*,-11%,15,5%
CC(C)Cn1c(SCC(=O)N2CCN(S(=O)(=O)c3ccccc3)CC2)nc2ccccc21,x,3.3µM*,-6,u,-9,-12%
Cc1cc(NS(=O)(=O)c2ccc(NC(=O)C(C)Oc3ccccc3Cl)cc2)no1 (stereo unspecified),u,2%,x,10%,x,-18%
COc1ccc2oc(=O)c(C(=O)NC3CCCCCC3)cc2c1,u,31%,23*,14%,x,-7%
Cc1ccc(NC(=O)Cn2nc(C(F)(F)F)c3c2CCCC3)cc1,x,x,x,-14%[46.1 µM],x,5%[46.1 µM]
CCOc1ccc(S(=O)(=O)n2cnc3cc(C)c(C)cc32)cc1,8%,3%,-2,21µM*,-3,u
COc1ccc(-c2ccc(/C=C(\NC(=O)c3ccccc3)C(=O)N3CCOCC3)o2)cc1,68%,13µM*,-2,u,-7,-19%
CCOC(=O)c1c(NC(=S)NCc2ccccc2)sc2c1CCN(C(=O)OCC)C2,5.9µM*,12µM*,-2,-12%[46.1 µM],-3,23%[46.1 µM]
O=C1c2ccccc2C(O)N1c1ccccc1 (stereo unspecified),4%,9%,5,u,11,23%
CCCOc1ccc(C(=O)Nc2ccc(NC(=O)c3cccs3)cc2)cc1,-21%,3%,13,1%[46.1 µM],49*,-8%[46.1 µM]
CCCCN(C(=O)CSCC(=O)Nc1cccc(C)c1)c1c(N)n(Cc2ccccc2)c(=O)[nH]c1=O,u,u,x,u,x,-12%
CN(C)CCN1C(=O)C(=O)/C(=C(/O)c2ccc(S(=O)(=O)N3CCOCC3)cc2)C1c1ccc(Br)cc1 (stereo unspecified),3%,5%,8,30%,-5,11%
Cc1cc(/C=N/NC(=O)c2ccncc2)c(C)n1-c1ccccc1,u,26%,26*,5%,23*,-13%
Cc1ccc(S(=O)(=O)NN2C(=O)c3ccccc3NC2c2ccccc2)cc1 (stereo unspecified),u,-1%,24*,u,98*,-26%[46.1 µM]
COc1ccc(CN2CCc3c(c(=O)n4ncc(C(=O)N5CCN(c6ccccc6F)CC5)c4n3C)C2)cc1,x,x,x,x,x,-6%[46.1 µM]
COc1cccc(Nc2nc(-c3sc(NC(=O)c4ccccc4)nc3C)cs2)c1,4.1µM*,5.2µM*,13,x,71*,x
COc1ccc(C(=O)C2CCCN(Cc3ccc(C)s3)C2)c(OC)c1 (stereo unspecified),-7%,-14%,-1,u,-1,u
Cn1c(SCC(=O)c2ccc(O)c(O)c2)nnc1-c1ccccc1,-10%,x,11,x,29,x
Cn1c(COc2ccccc2O)[n+](C)c2ccccc21,-19%,-11%,-5,x,4,x
Cc1nnc2sc(-c3ccc(N(C)C)cc3)nn2c1=O,10µM*,28%,28*,x,54*,x
Cc1cccc(C)c1OCCCn1ccnc1,-13%,u,2,x,3,x
CC(=O)Nc1ccc(NC(=O)c2ccccc2N(Cc2ccccc2)S(C)(=O)=O)cc1,u,-6%,-3,-20%,-6,-8%
Cn1cc(Br)c(C(=O)NNC(=O)c2ccccc2)n1,u,15%,1,u,-1,u
Cn1c(=O)c2[nH]c(-c3ccccc3Cl)c(O)c2n(C)c1=O,13µM*,4.7µM*,3,7%,-5,0%
Cc1c(N2C(=O)C(C)SC23C(=O)Nc2ccccc23)c(=O)n(-c2ccccc2)n1C (stereo unspecified),x,-15%,-1,14%,-12,-6%
COc1cc(OC)c2c(c1C(CCN1CCOCC1)c1ccc(N(C)C)cc1)OC(=O)CC2c1ccc(N(C)C)cc1 (stereo unspecified),u,10µM*,2,x,-8,x
Cc1ccc2occ(CC(=O)Nc3ccc(S(N)(=O)=O)cc3)c2c1,x,x,x,u,x,8%[46.1 µM]

# Screening data as filed in PubChem.
